# Bioassay records as filed in PubChem BioAssay.
# nsP2pro primary: CHIKV nsP2 protease inhibition, primary qHTS | Potency, µM (doses to about 24.9 µM), without a hit: at the highest dose activity change, negative = inhibition, hits mostly inhibitors | 31,000 compounds, 1.1% hits | FRET peptide cleavage, nsP2pro, fluorescence 1 h; also: nearly all actives have a fitted effect of over 60% in size
#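 FRET cleavage of 2.5 uM peptide 2 by 150 nM CHIKV protease domain at pH 8.0 (Tris, Tween 20). Compounds at 7 concentrations (up to 25 uM) preincubated 15 min. Fluorescence read after 1 h at room temperature.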
# CHIKV nsP2 cell: cell-based CHIKV nsP2 protease inhibition, secondary; cell-based CHIKV nsP2 protease reporter assay; shares compounds with nsP2pro primary; 450 compounds, 10% hits; AID 1964100; Potency, µM (titrated, usually from 51.1 µM), for inactives: at the top dose activity change, negative = inhibition, actives largely listed as inhibitors; also: nearly all actives have a fitted effect of over 70% in size
# NSP2 full ctr: full-length CHIKV NSP2 protease inhibition, selectivity. shares compounds with nsP2pro primary. 410 compounds, 39% hits. Full-length CHIKV NSP2 protease enzymatic counterscreen. Potency, µM (doses to about 50.7 µM), for the others: top-dose activity change, negative = inhibition, usual class: inhibitors; also: nearly all actives have a fitted effect of over 65% in size
# Furin counterscr: inhibits human furin in a CHIKV nsP2 protease selectivity counterscreen; Recombinant human furin enzymatic counterscreen, fluorogenic substrate; AID 1964102; shares compounds with nsP2pro primary; 410 compounds, 6% hits; Potency, µM (doses to about 50.6 µM), for the others: at the highest dose activity change, negative = inhibition, hits mostly inhibitors
# NS23 peptide cs: selectivity test for CHIKV nsP2 protease inhibitors: endogenous NS2/3 peptide | shares compounds with nsP2pro primary | Purified CHIKV nsP2 protease, endogenous NS2/3 peptide cleavage | Potency, µM (top dose mostly 51 µM), without a hit: at the highest dose activity change, negative = inhibition, most hits filed as inhibitors | 410 compounds, 34% hits | AID 1964103; also: nearly all actives have a fitted effect of over 55% in size
# Papain counter: inhibits papain in a CHIKV nsP2 protease selectivity counterscreen; shares compounds with nsP2pro primary; Potency, µM (doses to about 51 µM), inactives show at the highest dose activity change, negative = inhibition, hits mostly inhibitors; purified papain protease activity, enzymatic inhibition; 410 compounds, 5% hits; AID 1964104
# Target sequence (P00784 whole entry, looked up): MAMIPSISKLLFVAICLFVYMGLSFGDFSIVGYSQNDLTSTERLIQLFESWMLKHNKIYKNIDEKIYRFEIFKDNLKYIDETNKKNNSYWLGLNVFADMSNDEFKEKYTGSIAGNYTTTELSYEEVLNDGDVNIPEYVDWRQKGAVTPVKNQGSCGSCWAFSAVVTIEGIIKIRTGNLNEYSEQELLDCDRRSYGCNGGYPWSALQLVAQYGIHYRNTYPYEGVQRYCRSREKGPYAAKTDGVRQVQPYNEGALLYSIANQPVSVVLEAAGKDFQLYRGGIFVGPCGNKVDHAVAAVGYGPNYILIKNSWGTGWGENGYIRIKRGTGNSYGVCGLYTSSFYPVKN
# nsP2pro confirm: confirmation of CHIKV nsP2 protease inhibitors | CHIKV nsP2 protease enzymatic activity, qHTS | 410 compounds, 43% hits | shares compounds with nsP2pro primary | Potency, µM (doses to about 25.5 µM), for the others: top-dose activity change, negative = inhibition, actives largely listed as inhibitors; also: nearly all actives have a fitted effect of over 75% in size
# HCV NS3 4A cs: selectivity counter-screen for CHIKV nsP2 protease inhibitors: HCV NS3/4A. shares compounds with nsP2pro primary. HCV NS3/4A protease biochemical counterscreen. Potency, µM (doses to about 50.9 µM), most hits filed as inhibitors. 410 compounds, 20% hits; also: nearly all actives have a fitted effect of over 55% in size
# * marks the source's active call; other numbers are inactive results; i = inactive; ? = inconclusive; ! = not active in a repeat; [ ] = another dose, or the depositor's remark. This excerpt belongs to a sample that is enriched for hits. Calls follow the shape of the full dose curve. % is scaled to controls: 0 for no effect and ±100 for the full control effect; potency is read from the fitted curve at half-maximal effect.
SMILES,nsP2pro primary,others
COCCNC(=O)C1CCC(=O)N1C1CCNCC1 (stereo not drawn),3%,
CSCCC(=O)N1CCc2c(ncnc2N2CCOCC2)C1,-18%,
O=C1OC(c2ccccc2)(c2ccccc2)N2CCN(C(=O)NCc3ccc(F)cc3)CC12 (stereo not drawn),-5%,
O=[N+]([O-])c1ccc([S+](=O)([O-])N2CCN([S+](=O)([O-])c3ccc4c(c3)OCCO4)CC2)c([N+](=O)[O-])c1,-12%,
COCC1CN(C2CCC2)CC12CCN(C(=O)c1ccnn1C)CC2 (stereo not drawn),-14%,
CCOC(=O)N1CCN(Cc2nc3cc(NC(=O)c4cccc(C)c4)ccc3n2C(C)C)CC1,2%,
CC1=C(O)C(=O)C=C2C1=CC=C1[C@@]2(C)CC[C@@]2(C)[C@@H]3C[C@](C)(C(=O)O)CC[C@]3(C)CC[C@]12C,4.4µM*!,CHIKV nsP2 cell=?;NSP2 full ctr=16µM*;Furin counterscr=?;NS23 peptide cs=4.6µM*;Papain counter=?;nsP2pro confirm=1.8µM*;HCV NS3 4A cs=21µM*
O=c1oc2c3c(ccc2c2ccccc12)OCN(Cc1ccc(Cl)cc1)C3,?,CHIKV nsP2 cell=206%;NSP2 full ctr=?;Furin counterscr=?;NS23 peptide cs=?;Papain counter=-4%;nsP2pro confirm=4.5µM*;HCV NS3 4A cs=i
CCC(C)N1Cc2cc(NC(=O)Cc3cccc(OC)c3)ccc2OCC1=O (stereo not drawn),0%,
N#Cc1ccc(S(=O)(=O)Nc2cnccc2C(=O)Nc2nc(-c3ccccc3)cs2)cc1,i,
COC(=O)CCCCC(CCSS/C(CCO)=C(\C)N(C=O)Cc1cnc(C)nc1N)SC(C)=O (stereo not drawn),8%,
CCCOc1ccc(C(=O)N(Cc2ccc(Cl)cc2)Cc2ccco2)cc1,-14%,
O[C@H]1[C@H](NCc2ccc(F)cc2)[C@H]2CO[C@H](O2)[C@@H]1N1CCC(Cc2ccccc2)CC1,i,
COc1ccc(C[C@@H]2NC(=O)[C@@H]3C[C@@H](NC(=O)Nc4cccc(SC)c4)CCN3C2=O)cc1,-5%,
COc1c[nH]c(CN2CCN(C)C3(CCC(=O)N(C)CC3)C2)cc1=O (stereo not drawn),i,
CNC(=O)Oc1ccc2c(c1)[C@]1(C)CCN(C)[C@@H]1N2C,4.4µM*!,CHIKV nsP2 cell=-4%;NSP2 full ctr=-19%;Furin counterscr=-2%;NS23 peptide cs=-16%;Papain counter=-8%;nsP2pro confirm=?;HCV NS3 4A cs=i
O=C(Nc1ccc2ccccc2c1)Nc1nnc(-c2ccc(Cl)cc2Cl)s1,i,
Cc1nc(-c2ccco2)cc([C@H]2CN3CC[C@H]2C[C@@H]3CNC(=O)NC2CCCCC2)n1,8.9µM*,CHIKV nsP2 cell=31%;NSP2 full ctr=13µM*;Furin counterscr=?;NS23 peptide cs=17µM*;Papain counter=-8%;nsP2pro confirm=13µM*;HCV NS3 4A cs=8.4µM*
CCc1cnc(C2CCN(C(=O)OC(C)(C)C)CC2)[nH]1,0%[39.2 µM],
COc1ccc(C(=O)Nc2ccc(S(=O)(=O)N(Cc3ccccc3)c3ccccc3)cc2)cc1,-7%,
COCCN1CC2CN(C(=O)c3ccc(Cc4c(C)noc4C)o3)CC(C1)O2,-15%,
CCOc1ccc(C(=O)Nc2ccc(-c3nn[nH]n3)cc2)cc1[N+](=O)[O-],i,
CCN1CCN(c2ncc3c(n2)CCN(Cc2ccc(Br)s2)C3)CC1,46%,
COC(=O)C1CCc2sc(NC(=O)Cc3ccccc3)c(C(=O)Nc3ccc(Cl)cc3)c21 (stereo not drawn),i,
Cc1ccc(C)c(NC(=O)Cn2c(=O)ccc3cc(S(=O)(=O)N4CCCC4)ccc32)c1,-20%,
SMILES,nsP2pro primary,others
Cc1ccsc1CN(C)c1ncnc2ccc(-c3ccc(CO)o3)cc12,10µM*,CHIKV nsP2 cell=26µM*;NSP2 full ctr=?;Furin counterscr=-9%;NS23 peptide cs=?;Papain counter=-8%;nsP2pro confirm=3%;HCV NS3 4A cs=23µM*
O=C(OCc1c(-c2ccccc2)no[n+]1[O-])c1ccccc1,-3%,
COc1ccccc1-c1ccc2c(n1)CN(Cc1ccccc1C)C(=O)CO2,4%[39.2 µM],
Oc1cccc2cc(NCc3ccccc3F)cnc12,i,
O=c1ncn(Cc2ccccc2)c2ccc(-c3cccnc3)nc12,-3%[39.2 µM],
Cc1cccc(-c2noc([C@@H]3Cc4nc[nH]c4CN3C(=O)C3CCCCC3)n2)c1,72%[39.2 µM],
O=C1N(Cc2ccccc2F)CCOC12CCN(Cc1ccc(F)cc1F)CC2,4%[39.2 µM],
Cc1cc(S(=O)(=O)N2CCN(C3CCN(Cc4ccccn4)C3=O)CC2)ccc1Cl (stereo not drawn),-7%,
O=C(Nc1ccc(OC(F)(F)F)cc1)c1cc(-c2ccc(Cl)cc2)on1,-15%,
CC(C)OCCCNC(=O)C1CCCN(S(=O)(=O)c2cn(C)cn2)CCC(=O)NCC1 (stereo not drawn),4%,
O=[S+]([O-])(Nc1nccs1)c1ccc(NCc2cc(F)cc(Cl)c2O)cc1,i,
Cc1cnc(C)c(-c2cc(O)c3c(c2)CNCCO3)n1,i,
CC(C)(C)OC(=O)N1CCN(c2ccc(NCc3ccoc3-c3ccc(C#N)cc3)cc2)CC1,i,
COC(=O)c1ccc2c(c1)S(=O)(=O)NC2=O,-2%,
C#CC(=O)N(c1ccc(OC)cc1OC)C(C(=O)NCC(=O)OCC)c1cccs1 (stereo not drawn),0.62µM*,CHIKV nsP2 cell=-17%;NSP2 full ctr=1.3µM*;Furin counterscr=-5%;NS23 peptide cs=2.9µM*;Papain counter=-8%;nsP2pro confirm=0.8µM*;HCV NS3 4A cs=i
CCCc1cc(CN(C)C(=O)c2ccc3c(c2)[nH]c(=O)n3C2CCC(O)CC2)[nH]n1 (stereo not drawn),i,
COc1cc(OC)cc(N(CCNC(C)C)c2ccc3ncc(-c4cnn(C)c4)nc3c2)c1,-19%,
Cc1noc(C)c1[S+](=O)([O-])N1CCCC1C(=O)N1CCC(N2CCCC2=O)CC1 (stereo not drawn),0%,
O=C(CCCN1CCN(c2ccc(F)cc2)CC1)NC1c2ccccc2CSc2ccccc21 (stereo not drawn),-18%,
CCCCCCCCn1cc(CN(CC)CC)c2cc(-c3cnc(N)nc3)ccc21,98%,
Cc1ccc(NC(=O)CSc2nc(-c3cccs3)nc3cc(=O)[nH]n23)cc1C,-7%,
CCOc1ccc(NC(=O)NCCCN2CCN(c3ccc(OC)cc3)CC2)cc1,-11%,
